Results published in PubChem BioAssay (NCI).
This is part of a sample that, as a whole, favours compounds with a hit. Of some 79,000 tested, about 15% had one in any assay. The source made the active and inactive calls. Cut-off read from the data, not from the text of the source: active = growth inhibition above about 70%; inactive = the rest.

Key:
[1] = NCI Yeast Anticancer Drug Screen. Data for the rad50 strain (AID 155);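 note: 0% = growth of vehicle-only cultures of the same strain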; settings: S. cerevisiae rad50 strain growth inhibition, active compounds read high
Method in brief: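 Yeast carrying a defined DNA repair defect were exposed to test compounds, and growth was compared with vehicle-treated controls to give percent inhibition.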

[2] = NCI Yeast Anticancer Drug Screen. Data for the mec2-1 strain (AID 157); settings: S. cerevisiae mec2-1 strain, active compounds read high
Method in brief: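 Each compound was tested on mec2-1 yeast, a strain altered in DNA damage repair or cell cycle control. Growth inhibition is reported relative to vehicle.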

[3] = NCI Yeast Anticancer Drug Screen. Data for the sgs1 mgt1 strain (AID 161);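 note: 0% = growth of cultures given vehicle only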; settings: S. cerevisiae sgs1 mgt1 strain, active compounds read high
Method in brief: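 Mutant yeast exposed to compound; growth scored against vehicle-only wells.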

[4] = NCI Yeast Anticancer Drug Screen. Data for the cln2 rad14 strain (AID 165);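 note: 0% = growth equal to vehicle treated cultures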; settings: S. cerevisiae cln2 rad14 strain, active compounds read high
Method in brief: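 Test compounds were added to cln2 rad14 yeast cultures; inhibition of growth was then determined by comparison with vehicle treatment.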

[5] = NCI Yeast Anticancer Drug Screen. Data for the bub3 strain (AID 167); settings: S. cerevisiae bub3 mutant strain, active compounds read high
Method in brief: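 Compounds were applied to a genetically altered yeast strain carrying a cell-cycle control defect. Growth inhibition was scored against vehicle-treated controls.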

[6] = NCI Yeast Anticancer Drug Screen. Data for the mlh1 rad18 strain (AID 175); settings: S. cerevisiae mlh1 rad18 strain growth inhibition, active compounds read high
Method in brief: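 Inhibition values reflect reduced growth of mutant yeast versus vehicle-treated controls following compound exposure; the mutations affect DNA damage repair.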

[7] = at 5.0 µM (retest, dose inferred, filed as 0.5)
[8] = at 50.0 µM (retest, dose inferred, filed as 5.0)

Measured: growth inhibition

O=C1CCC(O)N1CN1C(=O)CCC1O (stereo not given)
inactive: [1]; [7] -4% | [1]; [8] 1% | [1]; at 50.0 µM 36.1% | [2]; [7] -4% | [2]; [8] -17% | [2]; at 50.0 µM 18.4% | [3]; [7] 9% | [3]; [8] -3% | [3]; at 50.0 µM 22.9% | [4]; [7] -17% | [4]; [8] 10% | [4]; at 50.0 µM 20.8% | [5]; [7] 18% | [5]; [8] -4% | [5]; at 50.0 µM 22.1% | [6]; [7] -6% | [6]; [8] -10% | [6]; at 50.0 µM 46.5%

CC(=O)NC(C)(C)C1CCC(C)=C(c2ccccc2)C1 (stereo not given)
inactive: [1]; [7] -10% | [1]; [8] 2% | [1]; at 50.0 µM 32.8% | [2]; [7] -9% | [2]; [8] -5% | [2]; at 50.0 µM -17.6% | [3]; [7] 5% | [3]; [8] 8% | [3]; at 50.0 µM 67.2% | [4]; [7] 19% | [4]; [8] 44% | [4]; at 50.0 µM 18.6% | [5]; [7] 17% | [5]; [8] 29% | [5]; at 50.0 µM 27.6% | [6]; [7] -3% | [6]; [8] 29% | [6]; at 50.0 µM -21.2%

NC(=O)c1ccc[n+](CC(=O)Nc2ccc(Cl)cc2)c1
inactive: [1]; [7] 2% | [1]; [8] -3% | [1]; at 50.0 µM 5.6% | [2]; [7] -9% | [2]; [8] -4% | [2]; at 50.0 µM -1.35% | [3]; [7] -5% | [3]; [8] -28% | [3]; at 50.0 µM -7.2% | [4]; [7] -1% | [4]; [8] -6% | [4]; at 50.0 µM -57.3% | [5]; [7] 0% | [5]; [8] -11% | [5]; at 50.0 µM 31% | [6]; [7] 11% | [6]; [8] 4% | [6]; at 50.0 µM -13.9%

c1cc[c]([Sn]([O]c2cccc3cccnc23)([c]2ccccc2)[c]2ccccc2)cc1
inactive: [1]; [8] 21% | [2]; [8] 10% | [3]; [8] 30% | [4]; [8] 11% | [5]; [8] 63% | [6]; [8] 14%
active: [1]; [7] 99% | [1]; at 50.0 µM 89.5% | [2]; [7] 100% | [2]; at 50.0 µM 92.2% | [3]; [7] 100% | [3]; at 50.0 µM 89.6% | [4]; [7] 99% | [4]; at 50.0 µM 85.8% | [5]; [7] 99% | [5]; at 50.0 µM 90.8% | [6]; [7] 100% | [6]; at 50.0 µM 93%

CCNC1(C2c3ccccc3-c3ccccc32)c2ccccc2-c2ccccc21
active: [1]; [8] 84% | [3]; [8] 84% | [5]; [8] 71% | [6]; [8] 74%
inactive: [1]; [7] 13% | [1]; at 50.0 µM 20% | [2]; [7] -17% | [2]; [8] 25% | [2]; at 50.0 µM 11.8% | [3]; [7] 4% | [3]; at 50.0 µM 44.1% | [4]; [7] -12% | [4]; [8] 36% | [4]; at 50.0 µM 18.5% | [5]; [7] -4% | [5]; at 50.0 µM 58.4% | [6]; [7] 30% | [6]; at 50.0 µM 37%

CC(=O)OCc1cc2ccccc2nc1C(Br)(Br)Br
active: [1]; [8] 95% | [1]; at 50.0 µM 96% | [2]; [8] 95% | [2]; at 50.0 µM 95.8% | [3]; [8] 99% | [3]; at 50.0 µM 97.5% | [4]; [8] 96% | [4]; at 50.0 µM 96.7% | [5]; [8] 99% | [5]; at 50.0 µM 95.2% | [6]; [8] 96% | [6]; at 50.0 µM 96.7%
inactive: [1]; [7] -11% | [2]; [7] -6% | [3]; [7] 39% | [4]; [7] -4% | [5]; [7] 62% | [6]; [7] 39%

CSc1nc2c(c(=O)[nH]1)C1C=C(C)CCC1C(C)(C)C2 (stereo not given)
inactive: [1]; [7] -5% | [1]; at 50.0 µM 52.1% | [2]; [7] -5% | [2]; at 50.0 µM 56.1% | [3]; [7] 0% | [3]; at 50.0 µM 56% | [4]; [7] -3% | [4]; at 50.0 µM 69.2% | [5]; [7] 10% | [5]; at 50.0 µM 53.8% | [6]; [7] -10% | [6]; at 50.0 µM 51.6%
active: [1]; [8] 97% | [2]; [8] 97% | [3]; [8] 97% | [4]; [8] 96% | [5]; [8] 97% | [6]; [8] 97%

C/C(=N/NC(=O)Nc1ccc(N=Nc2ccccc2)cc1)c1ccccn1
inactive: [1]; [7] -15% | [1]; [8] -12% | [1]; at 50.0 µM 15.2% | [2]; [7] -7% | [2]; [8] -5% | [2]; at 50.0 µM -10.9% | [3]; [7] 0% | [3]; [8] 19% | [3]; at 50.0 µM 24.8% | [4]; [7] 33% | [4]; [8] -16% | [4]; at 50.0 µM -4.4% | [5]; [7] 3% | [5]; [8] 43% | [5]; at 50.0 µM 16.4% | [6]; [7] -9% | [6]; [8] 15% | [6]; at 50.0 µM 28.1%

CCCCCCCCCC(=O)CC(=O)c1ccc(O)cc1O
active: [1]; [8] 96% | [1]; at 50.0 µM 86.5% | [2]; [8] 97% | [2]; at 50.0 µM 89.5% | [3]; [8] 98% | [3]; at 50.0 µM 89.7% | [4]; [8] 97% | [4]; at 50.0 µM 88.6% | [5]; [8] 98% | [5]; at 50.0 µM 89.2% | [6]; [8] 97% | [6]; at 50.0 µM 87.5%
inactive: [1]; [7] 33% | [2]; [7] 27% | [3]; [7] 50% | [4]; [7] 37% | [5]; [7] 39% | [6]; [7] 48%

CCc1cc2c(cc1O)CC[C@@H]1[C@@H]2CC[C@]2(C)[C@@H](O)CC[C@@H]12
inactive: [1]; [7] 31% | [2]; [7] -10% | [3]; [7] -17% | [4]; [7] 9% | [5]; [7] -39% | [5]; at 50.0 µM 49.5% | [6]; [7] 3%
active: [1]; [8] 96% | [1]; at 50.0 µM 88% | [2]; [8] 99% | [2]; at 50.0 µM 92% | [3]; [8] 96% | [3]; at 50.0 µM 89.3% | [4]; [8] 97% | [4]; at 50.0 µM 91% | [5]; [8] 98% | [6]; [8] 97% | [6]; at 50.0 µM 85.2%
